L3MBTL1 block: qHTS Assay for the Inhibitors of L3MBTL1. AlphaScreen L3MBTL1–H3K9me1 peptide binding. Potency, µM (doses to about 57.1 µM), for the others: top-dose activity, negative = inhibition, hits mostly inhibitors. 230,000 tested, 0.66% active; further: on the % scale 0 is the no-effect control and ±100 the full control effect; nearly all actives have a fitted effect of over 60% in size
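Displacement of a biotinylated histone H3(1-15) peptide monomethylated at Lys9 (75 nM) from L3MBTL1 (50 nM) was measured by AlphaScreen after a 30 min room-temperature compound incubation; cefsulodin titration served as intraplate control.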
GLS inhibitor: qHTS for Inhibitors of Glutaminase (GLS). GLS enzymatic activity, qHTS titration. AID 624170, 2012. Potency, µM (titrated, usually from 45.5 µM), inactives show at the highest dose activity change, negative = inhibition, most hits filed as inhibitors. Glutaminase kidney isoform, mitochondrial (Homo sapiens), O94925. 410,000 tested, 0.21% active; further: on the % scale 0 is the no-effect control and ±100 the full control effect
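hKGA in 45 mM KH2PO4 (pH 8.2), 0.02% Tween-20 with compound, then 1mM L-Glutamine (stock as added) plus glutamate oxidase/HRP/Amplex red coupling mix. Fluorescence read initially and after 30 min at RT; signal change reflects glutamate formation.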
HP1b binding inh: HTS for Inhibitors of HP1-beta Chromodomain Interactions with Methylated Histone Tails; AlphaScreen HP1-beta / biotin-H3K9me3 peptide binding; Chromobox protein homolog 1 (Homo sapiens), P83916; Potency, µM (doses to about 114 µM), for inactives: at the highest dose activity change, negative = inhibition, hits mostly inhibitors; 390,000 tested, 0.56% active; further: nearly all actives have a fitted effect of over 70% in size
Target sequence (P83916 whole entry, looked up): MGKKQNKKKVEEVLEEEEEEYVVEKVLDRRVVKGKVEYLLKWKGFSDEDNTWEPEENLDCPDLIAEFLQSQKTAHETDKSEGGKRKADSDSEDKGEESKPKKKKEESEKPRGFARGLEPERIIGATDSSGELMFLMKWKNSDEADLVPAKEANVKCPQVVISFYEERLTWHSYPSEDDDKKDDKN
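HP1-beta protein (50 nM final) preincubated 30 min at room temperature with biotinylated H3(1-18)K9me3 peptide (50 nM) in PBS pH 7.4, 0.01% Tween-20, then compound added for 30 min. AlphaScreen streptavidin donor/nickel chelate acceptor beads (10 ug/mL final), 30 min dark, luminescence read.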
JMJD2A Tudor: qHTS Assay for Inhibitors of JMJD2A-Tudor Domain; 390,000 tested, 4.4% active; Potency, µM (highest dose often 114 µM), for the others: at the top dose activity change, negative = inhibition, usual class: inhibitors; Lysine-specific demethylase 4A (Homo sapiens), O75164; AID 504339, 2011; AlphaScreen JMJD2A-Tudor / H3K4me3 peptide binding; further: on the % scale 0 is the no-effect control and ±100 the full control effect; nearly all actives have a fitted effect of over 50% in size
BAZ2B inh: qHTS Assay for Inhibitors of BAZ2B | Potency, µM (series often up to 114 µM), for inactives: top-dose activity change, negative = inhibition, actives largely listed as inhibitors | 360,000 tested, 4.4% active | AlphaScreen BAZ2B-H3K14Ac peptide displacement | AID 504333, 2011; further: on the % scale 0 is the no-effect control and ±100 the full control effect; nearly all actives have a fitted effect of over 60% in size
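Multi-concentration screen (max 110 uM) measuring displacement of acetylated histone H3 peptide from BAZ2B by AlphaScreen, using 50 nM protein, 50 nM peptide and 10 ug/mL streptavidin donor plus Ni-chelate acceptor beads.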
G9a inh: qHTS Assay for Inhibitors of Histone Lysine Methyltransferase G9a; Potency, µM (series often up to 102 µM), for the others: at the highest dose activity, negative = inhibition, hits mostly inhibitors; G9a H3K9 monomethylation, AlphaScreen, 2 h; Histone-lysine N-methyltransferase EHMT2 (Homo sapiens), Q96KQ7; 350,000 tested, 8.8% active; AID 504332, 2011; further: on the % scale 0 is the no-effect control and ±100 the full control effect; nearly all actives have a fitted effect of over 75% in size
Target sequence (Q96KQ7 913-1193 limits assumed): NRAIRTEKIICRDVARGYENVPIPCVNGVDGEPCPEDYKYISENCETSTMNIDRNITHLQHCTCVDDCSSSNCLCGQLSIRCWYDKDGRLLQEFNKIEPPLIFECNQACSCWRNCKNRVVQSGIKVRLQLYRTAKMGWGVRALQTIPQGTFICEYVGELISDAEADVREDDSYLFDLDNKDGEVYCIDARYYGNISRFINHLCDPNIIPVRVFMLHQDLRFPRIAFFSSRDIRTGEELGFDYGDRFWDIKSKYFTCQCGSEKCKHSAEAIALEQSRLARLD
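AlphaScreen detection with an anti-monomethyl H3K9 antibody quantified product after a 2 h room-temperature reaction containing 500 nM biotinylated H3K9 peptide, 20 µM SAM and 20 nM enzyme, which had been preincubated 15 min with compound.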
Starred values were filed as active, the others as inactive; [ ] = remark or other dose. A selection: hits, their analogues and other compounds. The true share with any hit is near 10%. The call rests on the fitted dose curve; in most records, active means well fitted curve in the direction sought with a large enough effect; inconclusive means small, poorly fitted or top-dose-only effect, or another doubt; inactive means no such curve, though single readings can be large; an effect the other way counts as inactive or inconclusive. Potency means the concentration at half of the fitted maximal effect.

What do the screens show for `COCCCN(C(=S)Nc1cc(Cl)cc(Cl)c1)C(C)c1ccccn1` (stereo not given)?
GLS inhibitor: 9.2%; HP1b binding inh: 36.1%; JMJD2A Tudor: 36.1%; BAZ2B inh: 3.9%; G9a inh: inconclusive

Results for N#C/C(=C\c1ccc(O)c(O)c1)C(=O)Nc1cccc2ncccc12 ?
GLS inhibitor: 12.7%; HP1b binding inh: -8.0%; JMJD2A Tudor: inconclusive; BAZ2B inh: inconclusive; G9a inh: 8.91µM*

What do the screens show for `COc1cc(C2C(C(=O)c3ccc(C)o3)=C(O)C(=O)N2c2cc(C)on2)ccc1OCc1ccccc1` (stereo not given)?
GLS inhibitor: 1.0%; HP1b binding inh: 22.6%; JMJD2A Tudor: 3.9%; BAZ2B inh: -1.3%; G9a inh: 44.7µM*

How did CCOCCCNC(=O)Cn1ncc2c([nH]c3ccccc32)c1=O do in these assays?
GLS inhibitor: 0.2%; HP1b binding inh: 19.2%; JMJD2A Tudor: 7.9%; BAZ2B inh: 0.7%; G9a inh: -3.3%[59 µM]

What do the screens show for `Cc1ccc(SCc2cn3c(C)csc3n2)cc1`?
GLS inhibitor: 4.2%; HP1b binding inh: 16.3%; JMJD2A Tudor: -24.5%; BAZ2B inh: 56.2µM*; G9a inh: inconclusive

What do the screens show for `CC(=O)N1CCC(N(C(=O)Nc2ccc(C)c(F)c2)C(C)C)CC1`?
GLS inhibitor: 2.9%; HP1b binding inh: 9.3%; JMJD2A Tudor: -27.5%; BAZ2B inh: -3.9%; G9a inh: -35.2%[59 µM]

What do the screens show for `CSc1ccccc1C(=O)NC1CCSc2ccccc21` (stereo not given)?
GLS inhibitor: 0.0%; HP1b binding inh: 4.6%; JMJD2A Tudor: -26.4%; BAZ2B inh: -9.3%; G9a inh: 39.8µM*

How did O=C(Nc1cccc(F)c1)/C(=C/c1ccco1)NC(=O)c1ccco1 do in these assays?
GLS inhibitor: 8.9%; HP1b binding inh: -24.5%; JMJD2A Tudor: inconclusive; BAZ2B inh: -29.9%; G9a inh: 28.2µM*

How did CCOc1ccc(CC(=O)NCCc2sc3nc(-c4ccc(F)cc4)nn3c2C)cc1 do in these assays?
GLS inhibitor: -0.7%; HP1b binding inh: -3.6%; JMJD2A Tudor: -10.1%; BAZ2B inh: -2.9%; G9a inh: 9.6%[59 µM]

How did CCc1ccc(C(=O)c2cn(Cc3ccccc3)c3cc(OC)c(OC)cc3c2=O)cc1 do in these assays?
GLS inhibitor: -1.4%; HP1b binding inh: -5.1%; JMJD2A Tudor: inconclusive; BAZ2B inh: inconclusive; G9a inh: -29.6%[59 µM]

What do the screens show for `Cc1ccc2cc(C)c3nnc(SCC(=O)N4CCN(C(=O)c5ccco5)CC4)n3c2c1`?
GLS inhibitor: 0.0%; HP1b binding inh: 5.1%; JMJD2A Tudor: -21.5%; BAZ2B inh: -2.0%; G9a inh: 50.1µM*

Results for CC(C)c1ccc(C(N)=S)cc1 ?
L3MBTL1 block: -2.0%; GLS inhibitor: 1.9%; HP1b binding inh: -5.8%; JMJD2A Tudor: -8.7%; BAZ2B inh: inconclusive; G9a inh: 50.1µM*

Results for O=C(NNc1ccc(-c2csnn2)cc1)c1ccccc1C(F)(F)F ?
L3MBTL1 block: 7.0%; GLS inhibitor: 11.2µM*; HP1b binding inh: 24.8%; JMJD2A Tudor: -8.7%; BAZ2B inh: 0.0%; G9a inh: 28.2µM*

What do the screens show for `CCCn1cc(S(=O)(=O)c2cc(C)ccc2C)c(=O)c2cc(F)c(N3CCN(CC)CC3)cc21`?
GLS inhibitor: -14.0%; HP1b binding inh: 38.7%; JMJD2A Tudor: -20.1%; BAZ2B inh: 0.1%; G9a inh: -31.5%[59 µM]

What do the screens show for `CCCOc1ccc(N2C(=O)C3ON(c4ccccc4)C(CCC)C3C2=O)cc1` (stereo not given)?
GLS inhibitor: 4.3%; HP1b binding inh: 51.1%; JMJD2A Tudor: 7.1%[57.1 µM]; BAZ2B inh: -0.7%; G9a inh: 39.8µM*

What do the screens show for `CCCCN1C(=O)C(=O)N(CC(=O)NC2CCCc3ccccc32)C1=O` (stereo not given)?
L3MBTL1 block: 35.9%; GLS inhibitor: -15.3%; HP1b binding inh: inconclusive; JMJD2A Tudor: 5.01µM*; BAZ2B inh: -4.9%; G9a inh: 10.8%

What do the screens show for `COc1ccc(CC(=O)Nc2c(C(=O)Nc3ccc(F)cc3)oc3ccccc23)cc1OC`?
GLS inhibitor: -0.4%; HP1b binding inh: 41.5%; JMJD2A Tudor: -2.6%; BAZ2B inh: 3.1%; G9a inh: 2.6%[59 µM]

What do the screens show for `COc1cccc(N2C(=O)C3C(C2=O)C3(c2ccccc2)c2ccccc2)c1` (stereo not given)?
L3MBTL1 block: -14.7%; GLS inhibitor: 0.0%; HP1b binding inh: 8.7%; JMJD2A Tudor: -13.4%; BAZ2B inh: -15.3%; G9a inh: 2.6%

What do the screens show for `Cn1cccc1-c1nc2ccccc2[nH]1`?
L3MBTL1 block: -26.4%; GLS inhibitor: -19.3%; HP1b binding inh: inconclusive; JMJD2A Tudor: -33.0%; BAZ2B inh: inconclusive; G9a inh: 44.7µM*

What do the screens show for `COc1ccc(Br)cc1CNC(=O)CN1C(=O)c2cccnc2Oc2ccc(C)cc21`?
GLS inhibitor: -30.9%; HP1b binding inh: 24.1%; JMJD2A Tudor: inconclusive; BAZ2B inh: -3.4%; G9a inh: 8.0%[59 µM]

Results for CCOC(=O)Cc1cc(=O)n2[nH]c(-c3ccc(Cl)cc3)cc2n1 ?
GLS inhibitor: 1.7%; HP1b binding inh: 31.3%; JMJD2A Tudor: -8.1%; BAZ2B inh: -4.5%; G9a inh: 4.7%

How did Cc1nc(S(=O)(=O)N2CCOCC2)c(C#N)c(C)c1Cl do in these assays?
L3MBTL1 block: -0.3%; GLS inhibitor: 2.5%; HP1b binding inh: 1.8%; JMJD2A Tudor: 79.4µM*; BAZ2B inh: -24.6%; G9a inh: 80.5%[59 µM]

What do the screens show for `C/C(=N\NC(=O)c1cc(O)cc(O)c1)c1ccc(NC(=O)Cc2ccccc2)cc1`?
GLS inhibitor: 33.6%; HP1b binding inh: 31.6µM*; JMJD2A Tudor: 14.1µM*; BAZ2B inh: 8.91µM*; G9a inh: 8.91µM*

How did CCOC(=O)C1=C(C)N(c2ccc(OC)cc2)C(=O)/C1=C\c1ccc(O)c(OCC)c1 do in these assays?
L3MBTL1 block: -16.3%; GLS inhibitor: -1.9%; HP1b binding inh: inconclusive; JMJD2A Tudor: 14.1µM*; BAZ2B inh: 50.1µM*; G9a inh: inconclusive

What do the screens show for `COc1ccc(-n2nc(C(=O)Nc3ccc(C(C)=O)cc3)nc2-c2ccccc2)cc1`?
GLS inhibitor: 4.2%; HP1b binding inh: 45.7%; JMJD2A Tudor: -7.0%; BAZ2B inh: -0.5%; G9a inh: inconclusive

What do the screens show for `Cc1cccc(CN2CCN(C(=O)c3cccc4ccccc34)CC2)c1`?
L3MBTL1 block: -0.8%[2.29 µM]; GLS inhibitor: -11.5%; HP1b binding inh: inconclusive; JMJD2A Tudor: 2.24µM*; BAZ2B inh: 56.2µM*; G9a inh: 22.7%[0.501 µM]

Screening data (PubChem BioAssay)
